Source: PubChem BioAssay AID1159580 (chemical genetic matrix, 2015)
About 2,000 (36%) of roughly 5,500 compounds were called active. About 18% were inconclusive and are not listed. Cut-off read from the data, not from the text of the source: active = normalized growth mostly below about 0.91 (no sharp cut-off); inconclusive = no clear call, values can overlap the other calls; inactive = mostly above about 0.92. Some of the results follow.

Test: chemical genetic growth profiling, strain panel (AID 1159580);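 note: tested at 20 µM; growth read once vehicle control cultures reached saturation at 30 °C; 1 = growth at the plate median or of vehicle wells; lower values mean less growth of the strain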
Details: growth OD

Measured: normalized growth

CCC(c1ccc(O)cc1)C(CC)c1ccc(O)cc1 (stereo not drawn)
inactive: S. cerevisiae deletion strains, locus YJR075W, strain HOC1, stronger effect = lower value 1.01 | S. cerevisiae deletion strains, locus YKL068W, stronger effect = lower value 0.99 | S. cerevisiae deletion strains, locus YKL085W, strain MDH1 (second series), stronger effect = lower value 0.984 | S. cerevisiae deletion strains, locus YKL085W, strain MDH1, stronger effect = lower value 0.984 | S. cerevisiae deletion strains, locus YKL160W, strain elf1, stronger effect = lower value 0.928 | S. cerevisiae deletion strains, locus YKL190W, strain CNB1, stronger effect = lower value 0.994 | S. cerevisiae deletion strains, locus YKR001C, strain vps1, stronger effect = lower value 0.99 | S. cerevisiae deletion strains, locus YKR026C, strain gcn3, stronger effect = lower value 0.982 | S. cerevisiae deletion strains, locus YKR091W, strain srl3, stronger effect = lower value 1 | S. cerevisiae deletion strains, locus YLL001W, strain dnm1, stronger effect = lower value 0.943 | S. cerevisiae deletion strains, locus YLL041C, strain sdh2, stronger effect = lower value 0.976 | S. cerevisiae deletion strains, locus YLR058C, strain SHM2, stronger effect = lower value 1 | S. cerevisiae deletion strains, locus YLR102C, strain apc9, stronger effect = lower value 1.01 | S. cerevisiae deletion strains, locus YLR268W, strain sec22, stronger effect = lower value 0.912 | S. cerevisiae deletion strains, locus YLR330W, strain CHS5, stronger effect = lower value 1.01 | S. cerevisiae deletion strains, locus YLR342W, strain FKS1 (second series), stronger effect = lower value 0.962 | S. cerevisiae deletion strains, locus YLR342W, strain FKS1, stronger effect = lower value 0.938 | S. cerevisiae deletion strains, locus YLR357W, strain rsc2, stronger effect = lower value 0.984 | S. cerevisiae deletion strains, locus YLR370C, strain arc18, stronger effect = lower value 0.993 | S. cerevisiae deletion strains, locus YLR371W, strain rom2, stronger effect = lower value 1.01 | S. cerevisiae deletion strains, locus YLR384C, strain iki3, stronger effect = lower value 1.01 | S. cerevisiae deletion strains, locus YLR418C, strain cdc73, stronger effect = lower value 0.871 | S. cerevisiae deletion strains, locus YML016C, strain PPZ1, stronger effect = lower value 0.996 | S. cerevisiae deletion strains, locus YML032C, strain rad52, stronger effect = lower value 0.935 | S. cerevisiae deletion strains, locus YML124C, strain tub3, stronger effect = lower value 1.01 | S. cerevisiae deletion strains, locus YMR078C, strain ctf18, stronger effect = lower value 0.994 | S. cerevisiae deletion strains, locus YMR125W, strain sto1, stronger effect = lower value 1.01 | S. cerevisiae deletion strains, locus YMR129W, stronger effect = lower value 0.957 | S. cerevisiae deletion strains, locus YMR223W, strain ubp8, stronger effect = lower value 0.94 | S. cerevisiae deletion strains, locus YMR231W, strain pep5, stronger effect = lower value 1.01 | S. cerevisiae deletion strains, locus YMR263W, strain SAP30, stronger effect = lower value 0.973 | S. cerevisiae deletion strains, locus YNL067W, strain RPL9B, stronger effect = lower value 0.956 | S. cerevisiae deletion strains, locus YNL128W, strain TEP1, stronger effect = lower value 1.02 | S. cerevisiae deletion strains, locus YNL153C, strain GIM3, stronger effect = lower value 0.982 | S. cerevisiae deletion strains, locus YNL209W, strain ssb2, stronger effect = lower value 0.976 | S. cerevisiae deletion strains, locus YNL233W, strain BNI4, stronger effect = lower value 0.974 | S. cerevisiae deletion strains, locus YNL248C, strain rpa49, stronger effect = lower value 0.942 | S. cerevisiae deletion strains, locus YNL250W, strain rad50, stronger effect = lower value 0.985 | S. cerevisiae deletion strains, locus YNL271C, strain bni1, stronger effect = lower value 0.985 | S. cerevisiae deletion strains, locus YNL298W, strain CLA4, stronger effect = lower value 0.912 | S. cerevisiae deletion strains, locus YNL322C, strain KRE1 (second series), stronger effect = lower value 0.985 | S. cerevisiae deletion strains, locus YNL322C, strain KRE1, stronger effect = lower value 1.01 | S. cerevisiae deletion strains, locus YNR049C, strain mso1, stronger effect = lower value 1 | S. cerevisiae deletion strains, locus YNR052C, strain pop2, stronger effect = lower value 0.938 | S. cerevisiae deletion strains, locus YOL006C, strain TOP1, stronger effect = lower value 0.769 | S. cerevisiae deletion strains, locus YOL012C, strain htz1 1.31 | S. cerevisiae deletion strains, locus YOL147C, strain pex11, stronger effect = lower value 0.997 | S. cerevisiae deletion strains, locus YOR061W, strain CKA2, stronger effect = lower value 0.984 | S. cerevisiae deletion strains, locus YOR069W, strain VPS5, stronger effect = lower value 0.999 | S. cerevisiae deletion strains, locus YOR070C, strain gyp1, stronger effect = lower value 0.942 | S. cerevisiae deletion strains, locus YOR080W, strain dia2, stronger effect = lower value 0.974 | S. cerevisiae deletion strains, locus YOR083W, strain WHI5, stronger effect = lower value 0.899 | S. cerevisiae deletion strains, locus YOR136W, strain idh2, stronger effect = lower value 0.996 | S. cerevisiae deletion strains, locus YOR144C, strain elg1, stronger effect = lower value 1.01 | S. cerevisiae deletion strains, locus YOR265W, strain rbl2, stronger effect = lower value 0.966 | S. cerevisiae deletion strains, locus YOR270C, strain vph1, stronger effect = lower value 0.792 | S. cerevisiae deletion strains, locus YOR290C, strain snf2, stronger effect = lower value 0.953 | S. cerevisiae deletion strains, locus YOR316C, strain cot1, stronger effect = lower value 1.01 | S. cerevisiae deletion strains, locus YPL055C, strain LGE1, stronger effect = lower value 0.979 | S. cerevisiae deletion strains, locus YPL078C, strain atp4, stronger effect = lower value 0.895 | S. cerevisiae deletion strains, locus YPL106C, strain sse1, stronger effect = lower value 0.93 | S. cerevisiae deletion strains, locus YPL240C, strain hsp82, stronger effect = lower value 0.971 | S. cerevisiae deletion strains, locus YPL241C, strain CIN2, stronger effect = lower value 0.998 | S. cerevisiae deletion strains, locus YPR119W, strain clb2, stronger effect = lower value 1 | S. cerevisiae deletion strains, locus YPR141C, strain kar3, stronger effect = lower value 0.994 | S. cerevisiae deletion strains, locus YPR163C, strain tif3, stronger effect = lower value 1.02 | S. cerevisiae deletion strains, locus YPR167C, strain met16, stronger effect = lower value 0.987 | S. cerevisiae deletion strains, strain wtn01, stronger effect = lower value 0.959 | S. cerevisiae strains, strain wild type, stronger effect = lower value 0.995
active: S. cerevisiae deletion strains, locus YKL009W, strain mrt4, stronger effect = lower value 0.871 | S. cerevisiae deletion strains, locus YLL026W, stronger effect = lower value 0.862 | S. cerevisiae deletion strains, locus YLR027C, strain aat2, stronger effect = lower value 0.829 | S. cerevisiae deletion strains, locus YLR039C, strain RIC1, stronger effect = lower value 0.6 | S. cerevisiae deletion strains, locus YLR221C, strain rsa3, stronger effect = lower value 0.828 | S. cerevisiae deletion strains, locus YLR258W, strain gsy2, stronger effect = lower value 0.902 | S. cerevisiae deletion strains, locus YLR262C, strain YPT6 (second series), stronger effect = lower value 0.396 | S. cerevisiae deletion strains, locus YLR262C, strain YPT6, stronger effect = lower value 0.575 | S. cerevisiae deletion strains, locus YLR320W, strain mms22, stronger effect = lower value 0.868 | S. cerevisiae deletion strains, locus YML120C, strain ndi1, stronger effect = lower value 0.733 | S. cerevisiae deletion strains, locus YMR058W, strain fet3, stronger effect = lower value 0.864 | S. cerevisiae deletion strains, locus YMR205C, strain PFK2, stronger effect = lower value 0.844 | S. cerevisiae deletion strains, locus YMR307W, strain GAS1, stronger effect = lower value 0.592 | S. cerevisiae deletion strains, locus YNL071W, strain lat1, stronger effect = lower value 0.786 | S. cerevisiae deletion strains, locus YNL307C, strain MCK1, stronger effect = lower value 0.877 | S. cerevisiae deletion strains, locus YOR001W, strain rrp6, stronger effect = lower value 0.808 | S. cerevisiae deletion strains, locus YOR106W, strain vam3, stronger effect = lower value 0.804 | S. cerevisiae deletion strains, locus YOR184W, strain ser1, stronger effect = lower value 0.761 | S. cerevisiae deletion strains, locus YPL051W, strain arl3, stronger effect = lower value 0.849
